Screens as filed in PubChem.
PV pol inh – poliovirus RdRp elongation inhibitors, primary screen, biochemical, fluorescence polarization, total intensity; % elongation, % (compound at 16.7 µg/mL); actives 0.66% (n = 150,000); poliovirus polymerase elongation; stronger effect = lower value; Genome polyprotein (Poliovirus type 1 (strain Mahoney)), P03300; in the data active = % elongation below about 90%
MenB inh – M. tuberculosis MenB inhibitors, primary screen, biochemical, absorbance; MenB enzyme assay, absorbance read-out; inhibition, % (no concentration beside the values); actives 0.43% (n = 100,000); in the data active = inhibition above about 21%, passing the limit was not always enough
Target sequence (P9WNP5 whole entry, looked up): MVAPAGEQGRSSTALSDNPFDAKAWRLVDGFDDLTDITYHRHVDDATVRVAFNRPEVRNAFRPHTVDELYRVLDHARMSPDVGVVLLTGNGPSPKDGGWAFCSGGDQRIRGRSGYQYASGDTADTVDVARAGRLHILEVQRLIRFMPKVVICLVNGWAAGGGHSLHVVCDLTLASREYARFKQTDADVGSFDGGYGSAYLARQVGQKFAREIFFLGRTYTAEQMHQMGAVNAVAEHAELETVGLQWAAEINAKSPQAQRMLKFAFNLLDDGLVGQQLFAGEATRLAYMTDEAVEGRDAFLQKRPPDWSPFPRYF
MbtI inh – MbtI salicylate synthase inhibitors, primary screen, biochemical, fluorescence intensity; purified MbtI enzyme, fluorescence intensity read-out; actives 0.89% (n = 100,000); P9WFX0; inhibition, % (test concentration not listed); AID 493033, 2011; in the data active = inhibition mostly above about 56%, no sharp cut-off; inactive = mostly below about 77%
AID504770 – growth inhibition of E. coli YBA685, primary screen, V. cholerae RctB inhibitors; z-score (no concentration beside the values); E. coli YBA685 rctB-dependent plasmid, OD600 growth, 3 h; stronger effect = lower value; actives 0.27% (n = 130,000); in the data active = z-score below about -2, passing the limit was not always enough
An asterisk follows results filed as active. An excerpt weighted towards active compounds, which were near 1.4% of everything screened.

Results for NC(=O)C(c1ccccc1)c1ncc(C(F)(F)F)cc1Cl (configuration not stated) ?
AID504770: -2.7*

What do the screens show for `O=C(Nc1ccc2c(c1)OCO2)c1cnn2c(C(F)(F)F)cc(-c3ccco3)nc12`?
PV pol inh: 99.0; MenB inh: -16.8; MbtI inh: -7.0; AID504770: -0.05

Results for COc1ccc(CC(CN)c2ccccc2)cc1 (configuration not stated) ?
PV pol inh: 102.0; MenB inh: 36.0*; MbtI inh: 1.2; AID504770: 1.05

What do the screens show for `O=C(CSc1nn2c(=O)cnnc2s1)N1CCc2ccccc21`?
PV pol inh: 103.0; MenB inh: -28.0; MbtI inh: -6.5; AID504770: 0.45

Results for COc1ccc(C2C(C#N)=C(N)Oc3c2ccc2cccnc32)cc1 (configuration not stated) ?
PV pol inh: 102.0; MenB inh: 33.1*; MbtI inh: 11.2; AID504770: 0.9

Results for COC(=O)C1=NNC2C(=O)N(c3ccccc3C(F)(F)F)C(=O)C12 (configuration not stated) ?
PV pol inh: 104.0; MenB inh: -26.5; MbtI inh: 15.3; AID504770: -1.55

Results for CN(C)c1ncnc2c1[nH]c1ccccc12 ?
AID504770: -1.3

What do the screens show for `N#Cc1cccc(N2C(=O)C=CC2=O)c1`?
AID504770: -2.8*

Results for CC(=O)C1=C(c2ccc(Cl)c(Cl)c2)N(C(C)=O)n2cnnc2S1 ?
PV pol inh: 86.0*

What do the screens show for `O=C1CCCC(=O)C1C(c1ccc(-c2cc(C(F)(F)F)ccc2Cl)o1)C1C(=O)CCCC1=O`?
PV pol inh: 102.0; MenB inh: -20.2; MbtI inh: 98.8*; AID504770: -0.85

How did Nn1c(=S)[nH]nc(Cc2ccco2)c1=O do in these assays?
PV pol inh: 73.0*; MenB inh: -43.6; AID504770: -0.95

How did c1ccc(-c2cccc(-c3ccccn3)n2)nc1 do in these assays?
PV pol inh: 113.0; MbtI inh: 6.2; AID504770: -1.35

What do the screens show for `O=C(O)Cn1cc(C=C2C(=O)NC(=S)NC2=O)c2ccccc21`?
PV pol inh: 102.0; MenB inh: -55.2; MbtI inh: 100.2*; AID504770: 0

What do the screens show for `Oc1c(C=NC2CCCCC2)[nH]c2ccc(Br)c(Cl)c12`?
PV pol inh: 69.0; MenB inh: -24.9; MbtI inh: -5.1; AID504770: 1.5

Results for CC1(C)CC(=O)C(C2(O)C(=O)NC(=O)NC2=O)=C(O)C1 ?
PV pol inh: 56.0*; MenB inh: -86.2; MbtI inh: -2.7; AID504770: -0.25

How did Cn1cccc1C(=O)NC(=O)CSc1nc2ncc(Cl)cc2[nH]1 do in these assays?
PV pol inh: 103.0; MenB inh: -27.8; MbtI inh: -4.0; AID504770: -1.05

How did O=C(Oc1cccc2cccnc12)c1cc(C(F)(F)F)cc(C(F)(F)F)c1 do in these assays?
PV pol inh: 150.0; MenB inh: -14.7; MbtI inh: -7.2; AID504770: -3.25*

How did COC(=O)c1sc(NC(=O)C(F)(F)F)c(C(=O)OC)c1C do in these assays?
PV pol inh: 104.0; MenB inh: 0.2; MbtI inh: 17.0; AID504770: -0.55

Results for COc1ccccc1CNC(=O)C(CC(C)C)NC(N)=O (configuration not stated) ?
PV pol inh: 104.0; MenB inh: -29.4; MbtI inh: -15.7; AID504770: 1.4

What do the screens show for `C=CCN1C(=O)/C(=C\c2ccc(N(CC)CC)cc2)C(=O)NC1=S`?
PV pol inh: 100.0; MenB inh: -34.6; MbtI inh: 78.9*; AID504770: 0.2

Results for C=CCN1C(=O)/C(=C\c2ccc(OC)cc2)C(=O)NC1=S ?
PV pol inh: 99.0; MenB inh: -159.7; MbtI inh: 94.7*; AID504770: -0.8

Results for CCOC(=O)C(C#N)=c1sc(=C(C#N)C(=O)OCC)s1 ?
PV pol inh: 88.0*; MenB inh: -19.2; MbtI inh: 75.5*; AID504770: 0.55

What do the screens show for `CCN(CC)CCNc1nc2c(c(=O)n(C)c(=O)n2C)n1Cc1ccc(F)cc1`?
MbtI inh: -1.3; AID504770: 0.1

How did CCN(C(=O)Cn1c(=O)oc2cc(Cl)ccc21)c1cccc(C(F)(F)F)c1 do in these assays?
PV pol inh: 82.0*

What do the screens show for `COc1ccc(N2C(=O)C=CC2=O)cc1OC`?
PV pol inh: 100.0; MbtI inh: 94.2*; AID504770: -0.55

Results for O=C(NC1(C(F)(F)F)Oc2ccc(Cl)cc2O1)N1CCCCC1 (configuration not stated) ?
MbtI inh: 40.4
